The values that follow come from the supplement of paper PMC8975748.

Structures are written as SMILES. Structures can show the parent of a compound that is named as a salt.

The assay concerns Saccharomyces cerevisiae BY4741 SeMeCo community. Kind of assay: z-score of subpopulation abundance vs DMSO median, subpopulation auxotrophic for M; higher = larger share of this subpopulation than in DMSO controls. The conditions noted are these: 10 µM; 24 h; SM minimal medium; subpopulation (auxotrophy): M. Here is the method: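 Fluorescent four-plasmid SeMeCo (self-establishing metabolically cooperating S. cerevisiae BY4741 community; plasmids pH-mRuby2, pL-mWasabi, pU-eCFP, pM-TagRFP657) was grown 24 h in minimal SM medium with each Selleck FDA-approved drug at 10 µM in 384-well plates. Cells were fixed and imaged by high-content confocal microscopy. For each auxotrophic subpopulation (and the prototroph), a z-score gives the deviation from the DMSO vehicle-control population median.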
Consider `CCC(C)n1ncn(-c2ccc(N3CCN(c4ccc(OCC5COC(Cn6cncn6)(c6ccc(Cl)cc6Cl)O5)cc4)CC3)cc2)c1=O` (stereo not given) [Itraconazole], for which the “z-score of subpopulation abundance” value turned out to be 0.3.
As to `CC(c1cc2ccccc2s1)N(O)C(N)=O` (stereo not given) [Zileuton], the “z-score of subpopulation abundance” value turned out to be 0.27.
As for `COc1ccc2[nH]c([S+]([O-])Cc3ncc(C)c(OC)c3C)nc2c1` (stereo not given) [Omeprazole], the “z-score of subpopulation abundance” value was -0.74.
Take `CCN(CC)C(=O)N1CCN(C)CC1` [Diethylcarbamazine citrate]: the “z-score of subpopulation abundance” value is -0.11.
With `CCCCCCCCN=c1ccn(CCCCCCCCCCn2ccc(=NCCCCCCCC)cc2)cc1` [Octenidine Dihydrochloride], the “z-score of subpopulation abundance” value is -8.04.
As for `CCN(CC)C(=O)[C@@]1(c2ccccc2)C[C@H]1CN` [Levomilnacipran Hydrochloride], the “z-score of subpopulation abundance” value is -0.27.
Turning to `Clc1ccc(CCC(Cn2ccnc2)Sc2c(Cl)cccc2Cl)cc1` (stereo not given) [Butoconazole], the “z-score of subpopulation abundance” value is -8.6.
With `Cc1cccc(N(C)C(=S)Oc2ccc3ccccc3c2)c1` [Tolnaftate], the “z-score of subpopulation abundance” value was -0.22.
Consider `CCCCN1CCCC[C@H]1C(=O)Nc1c(C)cccc1C` [Levobupivacaine HCl], for which the “z-score of subpopulation abundance” value was -1.02.
The same measure for `COc1cccc2c1C(=O)c1c(O)c3c(c(O)c1C2=O)C[C@@](O)(C(=O)CO)C[C@@H]3O[C@H]1C[C@H](N)[C@H](O[C@@H]2CCCCO2)[C@H](C)O1` [Pirarubicin]: -12.
With `CCCCCCCCCCCC(=O)O` [Lauric Acid], the “z-score of subpopulation abundance” value was -1.03.
The result for `C[C@]12CCC(=O)C=C1[C@@H]1C[C@@H]1[C@H]1[C@@H]3[C@@H]4C[C@@H]4[C@@]4(CCC(=O)O4)[C@@]3(C)CC[C@@H]12` [Drospirenone] reads 0.59; that for `CC1(C)S[C@@H]2[C@H](NC(=O)[C@H](N)c3ccccc3)C(=O)N2[C@H]1C(=O)O` [Ampicillin Trihydrate], -0.37; that for `CCCCCNC(=N)N/N=C/c1c[nH]c2ccc(OC)cc12` [Tegaserod Maleate], 1.25.
The same measure for `Cc1onc(-c2c(Cl)cccc2Cl)c1C(=O)N[C@@H]1C(=O)N2[C@@H]1SC(C)(C)[C@@H]2C(=O)O` [Dicloxacillin Sodium]: -0.23; for `C[C@]12CCC3=C4CCC(=O)C=C4CC[C@H]3[C@@H]1CC[C@@]2(O)CC#N` [Dienogest]: -0.36; for `CS(=O)(=O)Nc1ccc([N+](=O)[O-])cc1Oc1ccccc1` [Nimesulide]: -0.1.
For `COc1cc(/C=C/C(=O)N2CCN(CC(=O)N3CCCC3)CC2)cc(OC)c1OC` [Cinepazide maleate], the “z-score of subpopulation abundance” value is 0.
`CN(CCN1CCC(OC(=O)Nc2ccccc2-c2ccccc2)CC1)C(=O)c1ccc(CN2CCC(C(N)=O)CC2)cc1` [Revefenacin]: the “z-score of subpopulation abundance” value amounted to 1.54.
The result for `NCCNc1ccc(NCCN)c2c1C(=O)c1ccncc1C2=O` [Pixantrone Maleate] reads -11.8.
As for `Clc1ccc(C(Cn2ccnc2)OCc2ccc(Sc3ccccc3)cc2)c(Cl)c1` (stereo not given) [Fenticonazole Nitrate], the “z-score of subpopulation abundance” value was -13.8.
`Nc1ccc(S(=O)(=O)Nc2ncccn2)cc1` [Sulfadiazine]: the “z-score of subpopulation abundance” value was -0.51.
Regarding `CN1CCN(CC(=O)N2c3ccccc3C(=O)Nc3cccnc32)CC1` [Pirenzepine dihydrochloride], the “z-score of subpopulation abundance” value was -0.96.
The result for `C[N+]1(C)CCC(OC(=O)C(O)(c2ccccc2)C2CCCC2)C1` (stereo not given) [Glycopyrrolate] reads 0.07.
As for `CC(C(=O)O)c1ccc2c(c1)CC(=O)c1ccccc1S2` (stereo not given) [Zaltoprofen], the “z-score of subpopulation abundance” value is 1.11.
With `Nc1ccc(S(=O)(=O)Nc2ccccn2)cc1` [Sulfapyridine], the “z-score of subpopulation abundance” value was determined as 0.24.
As for `NC(=O)c1cnccn1` [Pyrazinamide], the “z-score of subpopulation abundance” value is 0.41.
As to `COc1cccc2c1C(=O)c1c(O)c3c(c(O)c1C2=O)C[C@@](O)(C(C)=O)C[C@@H]3O[C@H]1C[C@H](N)[C@H](O)[C@H](C)O1` [Daunorubicin HCl], the “z-score of subpopulation abundance” value was -4.78.
Regarding `CC(=O)[C@H]1CC[C@H]2[C@@H]3CC=C4C[C@@H](O)CC[C@]4(C)[C@H]3CC[C@]12C` [Pregnenolone], the “z-score of subpopulation abundance” value was -0.05.
For the compound `CCn1cc(C(=O)O)c(=O)c2cc(F)c(N3CCNC(C)C3)c(F)c21` (stereo not given) [Lomefloxacin HCl], the “z-score of subpopulation abundance” value is 1.99.
Consider `OC(Cn1cncn1)(Cn1cncn1)c1ccc(F)cc1F` [Fluconazole], for which the “z-score of subpopulation abundance” value was -1.85.
With `CC/C(=C(/CC)c1ccc(O)cc1)c1ccc(O)cc1` [Diethylstilbestrol], the “z-score of subpopulation abundance” value is 0.52.
Turning to `COc1cc(O)c(C(=O)Nc2nc(C(=O)NCCN(C(C)C)C(C)C)cs2)cc1OC` [Acotiamide hydrochloride], the “z-score of subpopulation abundance” value was -0.47.
The same measure for `OCCN1CCN(CC/C=C2/c3ccccc3Sc3ccc(C(F)(F)F)cc32)CC1` [Flupenthixol dihydrochloride]: -0.29; for `CONC(=O)Nc1ccc(-c2sc3c(c2CN(C)C)c(=O)n(-c2ccc(OC)nn2)c(=O)n3Cc2c(F)cccc2F)cc1` [Relugolix]: -1.52; for `COc1cccc2c1C(=O)c1c(O)c3c(c(O)c1C2=O)CC(O)(C(=O)CO)CC3OC1CC(N)C(O)C(C)O1` (stereo not given) [Doxorubicin (Adriamycin) HCl]: -6.37.
Turning to `OC1(c2ccc(Cl)c(C(F)(F)F)c2)CCN(CCCC(c2ccc(F)cc2)c2ccc(F)cc2)CC1` [Penfluridol], the “z-score of subpopulation abundance” value came to 1.3.
`CN(Cc1cnc2nc(N)nc(N)c2n1)c1ccc(C(=O)N[C@@H](CCC(=O)O)C(=O)O)cc1` [Methotrexate]: the “z-score of subpopulation abundance” value was -4.24.
Consider `CC(C)NNC(=O)c1ccncc1` [Iproniazid], for which the “z-score of subpopulation abundance” value is -0.2.
In the case of `Cc1ncc([N+](=O)[O-])n1CC(C)O` (stereo not given) [Secnidazole], the “z-score of subpopulation abundance” value is -0.32.
